Many of the other results were omitted from the sample, so hits are more common in it than they were.
FXIIa mix inh: blocks human factor XIIa in pooled compound mixtures; P00748; purified FXIIa, fluorogenic substrate; inhibition, % at 5 µM; 62,000 compounds, 0.2% hits
HePTP inh: human HePTP phosphatase inhibition. P35236. recombinant HePTP phosphatase activity, OD absorbance. inhibition, % at 20 µM. 110,000 compounds, 0.64% hits. AID 521; in the data active means inhibition above about 50%
Target sequence (P35236 whole entry, looked up): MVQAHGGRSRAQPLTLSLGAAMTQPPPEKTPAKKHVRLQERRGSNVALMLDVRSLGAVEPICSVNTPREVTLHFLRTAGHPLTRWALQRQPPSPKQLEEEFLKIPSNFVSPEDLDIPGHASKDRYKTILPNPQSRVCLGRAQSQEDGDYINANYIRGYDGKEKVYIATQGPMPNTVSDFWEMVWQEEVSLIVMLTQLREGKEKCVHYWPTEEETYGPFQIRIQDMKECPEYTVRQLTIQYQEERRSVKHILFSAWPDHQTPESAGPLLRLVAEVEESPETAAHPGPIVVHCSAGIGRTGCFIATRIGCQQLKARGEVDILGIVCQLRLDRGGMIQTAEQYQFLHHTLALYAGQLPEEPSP
TNAP act DEA: activators of human TNAP at intermediate phosphate acceptor; P05186; purified TNAP, CDP-star luminescence, 100 mM DEA, 30 min; active compounds read high; scale: 0 levamisole-inhibited, 1 vehicle-only enzyme; activation factor at 20 µM; 64,000 tested, under 10 active;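 active means activation factor of at least 2 at 20 µM, relative to controls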
Calb biofilm kill: kills Candida albicans biofilms; C. albicans biofilm + clotrimazole, Alamar Blue; 85,000 compounds, 0.14% hits; inhibition, % at 6 µM; AID 834;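 active means inhibition above 20%; inactive means inhibition below 20%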;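 further: preformed 24 hr biofilms exposed to compound for 48 hr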
FXIa inh mix: factor XIa (human) inhibition, mixture screen; purified FXIa, fluorogenic substrate, pooled mixtures; inhibition, % at 5 µM; 62,000 compounds, 0.19% hits;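 further: each value is inhibition by a whole ten-compound pool holding the compound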
D1 mod: allosterically modulates the human D1 dopamine receptor; 58,000 compounds, 5.9% hits; B-score at 10 µM; AID 641; P21728; HEK293 D1, CRE-luciferase, dopamine EC30 potentiation; actives deviate in either direction;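 active means luminescence count or its row- and column-corrected plate score outside the 99.7% band of the plate's sample wells, on either side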
Hits are given with their value; i = inactive; nt = no result shown. Unless noted, no stated cut-off is given here; in the data, active means inhibition above about 20% (passing the limit was not always enough); inactive means the rest.

SMILES	FXIIa mix inh	HePTP inh	TNAP act DEA	Calb biofilm kill	FXIa inh mix	D1 mod
COC(=O)c1ccc(C(=O)OC)c(NC(=O)c2cc(Cl)ccc2Cl)c1	nt	102	nt	nt	nt	nt
COC(=O)c1cccc(-c2ccc(/C=C3\C(=O)N(c4cccc(C(=O)O)c4)N=C3C)o2)c1	nt	102	nt	nt	nt	nt
c1ccc(-c2cc(N3CCOCC3)nc(-c3ccccc3)n2)cc1	i	i	i	i	i	nt
COC(=O)c1ccc(Cn2nc(C)c(Br)c2C)cc1	i	i	i	i	i	-2.7
Cc1cn(C(=O)c2cccc(Br)c2)c(C)n1	i	i	i	nt	i	8
COc1ccc(-c2cn3c(C)c(C(=O)Nc4ccncc4)sc3n2)cc1	i	i	i	i	i	-3.3
Cc1ccc(N2C(=O)c3ccccc3C2O)nc1 (stereo unspecified)	i	i	i	i	i	-6.69
O=C(Nc1ccccc1Oc1ccccc1)C(c1ccccc1)c1ccccc1	nt	i	nt	nt	nt	nt
Cc1onc(-c2ccccc2)c1C(=O)OCC(=O)Nc1ccc2c(c1)OCO2	i	i	i	i	i	i
CCN1CCN(c2cc3c(cc2F)c(=O)c(C(=O)O)cn3C2CC2)CC1	i	i	i	24	i	i
CC1C(C(=O)N(C=O)c2ccccc2F)C2C=CC1C21CC1 (stereo unspecified)	nt	i	nt	nt	nt	nt
Cc1cc(C)nc(/N=C(/N)C2=C(O)CC(C)(C)CC2=O)n1	nt	i	nt	nt	nt	nt
O=C(Nc1ccc(N2CCCC2)c(Cl)c1)c1ccco1	i	i	i	i	i	-4
O=C1/C(=C/c2cccs2)SC(=S)N1CCC(=O)N1c2ccccc2Sc2ccccc21	nt	i	nt	nt	nt	nt
Cc1cc(C(F)(F)F)nn1CC(=O)Nc1ccccc1C(F)(F)F	nt	i	nt	nt	nt	nt
N#Cc1ccc2c(c1)nc1c3cccc4cccc(c(=O)n21)c43	nt	65	nt	nt	nt	nt
CCOC(=O)C1CCCN(C(=O)c2cnn3c(C(F)(F)F)cc(-c4ccccc4)nc23)C1 (stereo unspecified)	i	i	i	i	i	i
O=C(c1cccc([N+](=O)[O-])c1)c1ccc2c(c1)C(=O)N(c1ccccc1C(=O)O)C2=O	nt	i	nt	nt	nt	nt
COc1cccc(-c2cc(C(F)(F)F)nc(-n3cncn3)n2)c1	i	i	i	i	i	i
CCOC(=O)C(C)On1c(SC(C)C(=O)OCC)nc2ccccc2c1=O (stereo unspecified)	48.9	i	i	i	i	i
Cc1ccccc1Cn1ccc(NC(=O)c2cnn3c(C(F)(F)F)cc(-c4ccco4)nc23)n1	i	i	i	i	i	-4.4
c1ccc(CN2CCN(c3ncnc4c3[nH]c3ccccc34)CC2)cc1	i	i	i	i	i	-4.9
O=c1[nH]cnc2scc(-c3ccccc3)c12	nt	nt	nt	i	nt	nt
O=C(NCc1ccccn1)C(=O)N/N=C/c1ccccc1F	nt	i	nt	nt	nt	nt
Cc1c(C(=O)NCC(C)C)sc2nc(-c3ccc(F)cc3)cn12	i	i	i	i	i	i
SMILES	FXIIa mix inh	HePTP inh	TNAP act DEA	Calb biofilm kill	FXIa inh mix	D1 mod
CSc1nc(NCc2ccco2)c2c3c(sc2n1)CN(C)CC3	i	i	i	i	i	-4
CC(C)C(=O)Nc1ccc(NC(=O)c2ccccn2)cn1	i	i	i	i	i	-4.9
CCOc1ccc(NC(=O)CSc2nc3ccc(OC)cc3[nH]2)cc1	nt	i	nt	nt	nt	nt
O=C(CCCNS(=O)(=O)c1cccc2nsnc12)NCCc1ccccc1	i	i	i	i	i	-4.02
Cc1ccc2nc3c(cc2c1)c(NC(=O)c1cccnc1)nn3C	i	i	i	i	i	-4.44
CCOC(=O)Cc1csc(-n2sc3ccccc3c2=O)n1	31.0	i	i	nt	i	i
CCOC(=O)COc1cc2c(C(=O)OCC)c(C)oc2cc1Br	i	i	i	i	i	i
CCOc1cc(/C=N/NC(=O)COc2ccccc2C)cc(I)c1O	nt	i	nt	nt	nt	nt
Cc1ccc2c(c1)c(N=Nc1nnc3c(n1)[nH]c1ccccc13)c(O)n2C	nt	87	nt	nt	nt	nt
CCCOC(=O)c1c(-c2ccc(OC)c(OC)c2)csc1N	nt	104	nt	nt	nt	nt
NC(=O)C1CCN(c2ncnc3c2c(-c2ccccc2)cn3-c2ccccc2)CC1	i	i	i	i	i	-3.8
COc1cccc(N2C(=O)C(=O)/C(=C(\O)c3ccccc3)C2c2ccccc2)c1 (stereo unspecified)	nt	i	nt	nt	nt	nt
O=C1C(C=Nc2ccccc2O)=C(O)c2ccccc21	i	i	i	i	i	-5.63
Nc1nc(-c2ccccc2)cc(C(F)(F)F)n1	i	i	i	i	i	27
O=C1NC(=O)N(c2ccc(Br)cc2)C(=O)/C1=C/c1ccco1	nt	104	nt	nt	nt	nt
Cc1nc(Nc2nc3ccccc3o2)nc2c1CCC2	i	i	i	i	i	-6.1
COc1cccc(-c2noc(CCC(=O)Nc3cccnc3)n2)c1	i	i	i	i	i	i
O=C(O)c1cccc(NC2=C(Cl)C(=O)N(c3ccc(Cl)cc3)C2=O)c1	nt	104	nt	nt	nt	nt
Cc1ccc(-c2csc3nnc(SCC(=O)NCc4ccc5c(c4)OCO5)n23)cc1	i	i	i	i	i	19
CCN(CC)S(=O)(=O)c1ccc(C(=O)OCCN2C(=O)CCC2=O)cc1	i	i	i	i	i	-4.9
O=C1C(=Cc2ccccc2Br)C(=O)c2ccccc21	nt	i	nt	nt	nt	nt
COc1ccc(N2C(=O)C3C(C2=O)N2C(c4ccco4)C4C(=O)N(c5ccc(OC)cc5)C(=O)C4N2C3c2ccco2)cc1 (stereo unspecified)	nt	i	nt	nt	nt	nt
CC(=O)Oc1ccc(C(=O)Nc2ccc3c(c2)C(=O)N(c2ccccc2)C3=O)cc1	nt	i	nt	nt	nt	nt
O=C(CCOc1ccccc1)Nc1cccc([N+](=O)[O-])c1	nt	92	nt	nt	nt	nt
CCOC(=O)C1=C(C)N=c2s/c(=C\c3ccccc3F)c(=O)n2C1c1ccc(OC)c(OC)c1 (stereo unspecified)	nt	i	nt	nt	nt	nt
SMILES	FXIIa mix inh	HePTP inh	TNAP act DEA	Calb biofilm kill	FXIa inh mix	D1 mod
O=C(/C=C/c1ccco1)/C=C/c1ccc(-c2ccc(Cl)c(Cl)c2)o1	nt	102	nt	nt	nt	nt
O=C(Nc1ccc2oc(-c3cccc(Cl)c3Cl)nc2c1)c1ccco1	nt	101	nt	nt	nt	nt
O=C(CSc1nc2c(cnn2-c2ccccc2)c(=O)[nH]1)N1CCOCC1	i	i	i	i	i	i
Cc1onc(-c2ccccc2Cl)c1C(=O)OCC(=O)Nc1ccc2c(c1)OCO2	i	i	i	24.6	i	i
CC(C(=O)NCc1ccco1)N1C(=O)c2ccccc2C1=O (stereo unspecified)	nt	i	nt	nt	nt	nt
O=C(N/N=C/c1ccccc1O)c1cnccn1	nt	104	nt	nt	nt	nt
Cc1ccc2c(c1)[nH]c1c(N3CCN(Cc4ccccc4)CC3)ncnc12	i	i	i	i	i	i
Cc1c(C(=O)NC2CCCCCC2)cccc1[N+](=O)[O-]	nt	i	nt	nt	nt	nt
CCCC(=O)Nc1ccc(O)c(-c2nc3cc(C)ccc3o2)c1	nt	i	nt	nt	nt	nt
O=C1CC(c2ccccc2)CC(O)=C1C=Nc1ccccc1-c1ccccc1 (stereo unspecified)	nt	i	nt	nt	nt	nt
CC(=O)/C=C/c1ccc(-c2cc(Cl)ccc2Cl)o1	nt	i	nt	nt	nt	nt
